# Data taken from PubChem BioAssay.
# The source made the active and inactive calls. Unless noted, how the calls were made is not given here.
# How the values were obtained:
# [1] = system: Wnt5a (protein binding on small-molecule microarray); assay: small molecules binding Wnt5a protein – biophysical, small-molecule microarray, 635/667 nm fluorescence, primary screen (AID 1142); details: 635 nm fluorescence, higher = more signal;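 further: fluorescence read at 667 nm with signal to noise per printed feature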
# [2] = ATP-based viability of Huh7 replicon cells – cell-based, CellTiter-Glo luminescence, basal, 48 h, cytotoxicity control for HCV replication inhibitor project, primary screen (AID 1143); details: higher = more signal, called active from +8 up or from −8 down;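 further: Huh7 hepatoma cells carrying a hepatitis C replication reporter with no stimulus; test concentration not given here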
# [3] = Pseudomonas biofilm growth suppression – PAO1 strain, BacTiter-Glo luminescence, LB-PBS, primary screen (AID 1144); details: P. aeruginosa PAO1 biofilm, 12 h, higher = more signal
# [4] = basal CRE-LacZ reporter activity in PC12 – cell-based, unstimulated, primary screen (AID 1145); details: no forskolin, luminescence, 4.5 h, higher = more signal, called active from +8 up or from −8 down
# [5] = forskolin-driven CRE-LacZ activity in PC12 – cell-based, CRE-LacZ reporter, forskolin-stimulated, primary screen (AID 1146); details: luminescence, 4.5 h, higher = more signal, called active from +8 up or from −8 down;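 further: PC12 cells with 6xCRE LacZ reporter stimulated by forskolin 10 µM; beta-galactosidase reporter signal reflecting CREB driven transcription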
# [6] = biological target: Streptavidin (Streptomyces avidinii) (UniProt P22629); assay: compounds binding control protein streptavidin – biophysical, small-molecule microarray, 635/667 nm fluorescence, artefact control for SMM compound annotation, primary screen (AID 1147); details: higher = more signal;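 further: signal reflects streptavidin binding to arrayed compounds as a control protein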
# [7] = probe aInhba binding on compound microarray – biochemical, small-molecule microarray, 635/667 nm fluorescence, primary screen (AID 1148); details: higher = more signal;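 further: score merges 667nm spot fluorescence with signal-to-noise for antibody binding to printed compounds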
# Torsin-1A (Homo sapiens) [8] = biological target: Torsin-1A (Homo sapiens) (UniProt O14656); assay: TOR1A wild-type binding on microarray – cell lysate, small-molecule microarray, lysate, 635/667 nm, primary screen (AID 1149); details: COS7 hTOR1A-WT lysate, 635 nm fluorescence, higher = more signal
# Torsin-1A (Homo sapiens) [9] = biological target: Torsin-1A (Homo sapiens) (UniProt O14656); assay: torsin A mutant lysate binding on microarrays – cell lysate, small-molecule microarray, COS7 lysate, 635/667 nm fluorescence, primary screen (AID 1150); details: COS7 hTOR1A mutant lysate, 635 nm fluorescence, higher = more signal;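 further: score pools 667 nm emission and signal to noise measuring lysate protein binding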
# [10] = system: Sonic hedgehog protein (Shh); assay: Sonic hedgehog microarray binding compounds – biochemical, small-molecule microarray, 635/667 nm fluorescence, primary screen (AID 1151); details: 635 nm fluorescence, higher = more signal;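 further: Shh protein binding to compounds spotted on small-molecule microarray slides; score combines spot fluorescence intensity with signal-to-noise across triplicate slides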
# [11] = optical density shifts of acrAB sulA E. coli – strain DRC41, OD650, 48 h, E. coli filamentation inducer project, primary screen (AID 1152); details: higher = more signal, called active from +8 up or from −8 down;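 further: E. coli MC1000 strain DRC41 lacking acrAB efflux pump and sulA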
# [12] = probe aLefty1 binding on compound microarray – biochemical, small-molecule microarray, 635/667 nm fluorescence, primary screen (AID 1153); details: higher = more signal;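 further: score merges spot fluorescence with signal-to-noise ratio from the scanned slide images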
# [13] = plasmodial surface anion channel blockers, osmotic lysis – cell-based, P. falciparum Indochina, OD700, 1 h, primary screen (AID 1154); details: P. falciparum Indochina infected RBC osmotic lysis, higher = more signal, called active from +8 up or from −8 down
# [14] = plasmodial surface anion channel blockers, osmotic lysis – cell-based, P. falciparum Indochina, OD700, 2 h, primary screen (AID 1155);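 further: lysis reports solute entry through the parasite surface anion channel PSAC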; details: P. falciparum Indochina infected erythrocytes, higher = more signal, called active from +8 up or from −8 down
# [15] = changes in parasitized red cell lysis, either direction – P. falciparum Indochina, OD700, 3 h, PSAC antagonist project, primary screen (AID 1156); details: P. falciparum-infected erythrocytes, osmotic lysis, higher = more signal, called active from +8 up or from −8 down
# [16] = plasmodial surface anion channel blockers, osmotic lysis – cell-based, P. falciparum Indochina, OD700, 18 h, primary screen (AID 1157); details: P. falciparum Indochina infected erythrocytes, osmotic lysis OD700, 18 h; higher = more signal, called active from +8 up or from −8 down
# [17] = S6 kinase pathway phospho-S6 level changes – cell-based, A549, cytoblot, luminescence, serum-stimulated, primary screen (AID 1158); details: 5 h, higher = more signal;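 further: serum-stimulated A549 lung adenocarcinoma cells; signal is phosphorylated S6 detected by cytoblot immunostaining with HRP secondary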
# [18] = biological target: NADPH oxidase 2 (Homo sapiens) (UniProt P04839); assay: compounds shifting NOX2 Amplex Red fluorescence – cell-based, HEK293-NOX2, PMA-stimulated, NOX inhibitor project, primary screen (AID 1159); details: 45 min, higher = more signal, called active from +8 up or from −8 down; further: test concentration not given here
# [19] = biological target: NADPH oxidase 4 (Homo sapiens) (UniProt Q9NPH5); assay: compounds shifting NOX4 Amplex Red fluorescence – cell-based, HEK293-NOX4, tetracycline-induced, NOX inhibitor project, primary screen (AID 1160); details: HEK293-NOX4, Amplex Red H2O2 fluorescence, 45 min; higher = more signal, called active from +8 up or from −8 down
# [20] = biological target: NADPH oxidase 5 (Homo sapiens) (UniProt Q96PH1); assay: compounds shifting NOX5 Amplex Red fluorescence – cell-based, HEK293-NOX5, NOX inhibitor project, primary screen (AID 1161); details: HEK293-NOX5, ionomycin, 45 min, higher = more signal
# NADPH oxidase 5 (Homo sapiens), sequence (Q96PH1 whole entry, looked up): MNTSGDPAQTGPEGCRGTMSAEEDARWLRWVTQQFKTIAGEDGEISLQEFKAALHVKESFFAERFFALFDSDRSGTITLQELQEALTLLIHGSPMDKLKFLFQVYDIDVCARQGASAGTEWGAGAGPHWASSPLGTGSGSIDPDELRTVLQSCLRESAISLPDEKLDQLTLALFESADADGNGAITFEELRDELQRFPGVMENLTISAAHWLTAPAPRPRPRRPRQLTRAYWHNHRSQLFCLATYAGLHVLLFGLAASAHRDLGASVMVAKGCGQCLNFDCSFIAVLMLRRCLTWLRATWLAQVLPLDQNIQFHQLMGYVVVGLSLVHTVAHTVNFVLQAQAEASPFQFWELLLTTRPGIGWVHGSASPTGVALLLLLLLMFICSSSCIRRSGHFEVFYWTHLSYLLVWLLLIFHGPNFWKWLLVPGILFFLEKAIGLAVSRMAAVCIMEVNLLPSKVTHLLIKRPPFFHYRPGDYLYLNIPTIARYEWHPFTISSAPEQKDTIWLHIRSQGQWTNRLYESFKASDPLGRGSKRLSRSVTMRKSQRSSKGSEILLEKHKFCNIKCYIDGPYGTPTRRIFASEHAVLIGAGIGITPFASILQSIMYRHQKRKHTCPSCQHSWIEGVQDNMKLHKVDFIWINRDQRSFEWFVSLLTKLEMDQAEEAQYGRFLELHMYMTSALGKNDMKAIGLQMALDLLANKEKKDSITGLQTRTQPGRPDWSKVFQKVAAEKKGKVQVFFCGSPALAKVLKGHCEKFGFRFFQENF
# Torsin-1A (Homo sapiens), sequence (O14656 whole entry, looked up): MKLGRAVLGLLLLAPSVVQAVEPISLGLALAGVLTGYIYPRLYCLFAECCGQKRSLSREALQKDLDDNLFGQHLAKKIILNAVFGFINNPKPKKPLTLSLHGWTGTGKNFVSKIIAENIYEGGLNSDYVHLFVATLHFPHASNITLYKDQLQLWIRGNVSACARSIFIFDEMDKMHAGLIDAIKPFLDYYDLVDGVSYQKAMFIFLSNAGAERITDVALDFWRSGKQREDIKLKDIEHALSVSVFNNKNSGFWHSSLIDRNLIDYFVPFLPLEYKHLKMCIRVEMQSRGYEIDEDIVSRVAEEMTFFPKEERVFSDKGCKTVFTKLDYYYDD
# NADPH oxidase 2 (Homo sapiens), sequence (P04839 whole entry, looked up): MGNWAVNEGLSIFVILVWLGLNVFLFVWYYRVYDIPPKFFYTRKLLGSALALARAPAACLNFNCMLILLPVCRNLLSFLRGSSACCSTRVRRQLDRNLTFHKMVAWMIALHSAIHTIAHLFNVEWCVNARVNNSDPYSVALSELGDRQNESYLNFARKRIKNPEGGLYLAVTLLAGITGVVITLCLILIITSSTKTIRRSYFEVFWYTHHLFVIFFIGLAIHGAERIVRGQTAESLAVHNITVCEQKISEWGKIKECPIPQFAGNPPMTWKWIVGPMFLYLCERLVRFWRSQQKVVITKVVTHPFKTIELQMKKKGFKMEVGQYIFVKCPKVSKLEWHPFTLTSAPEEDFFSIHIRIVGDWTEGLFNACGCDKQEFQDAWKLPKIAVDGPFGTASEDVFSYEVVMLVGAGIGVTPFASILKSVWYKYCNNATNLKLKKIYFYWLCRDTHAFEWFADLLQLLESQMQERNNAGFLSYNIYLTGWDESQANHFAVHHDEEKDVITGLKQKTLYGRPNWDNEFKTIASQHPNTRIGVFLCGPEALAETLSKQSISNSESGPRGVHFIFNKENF
# NADPH oxidase 4 (Homo sapiens), sequence (Q9NPH5 whole entry, looked up): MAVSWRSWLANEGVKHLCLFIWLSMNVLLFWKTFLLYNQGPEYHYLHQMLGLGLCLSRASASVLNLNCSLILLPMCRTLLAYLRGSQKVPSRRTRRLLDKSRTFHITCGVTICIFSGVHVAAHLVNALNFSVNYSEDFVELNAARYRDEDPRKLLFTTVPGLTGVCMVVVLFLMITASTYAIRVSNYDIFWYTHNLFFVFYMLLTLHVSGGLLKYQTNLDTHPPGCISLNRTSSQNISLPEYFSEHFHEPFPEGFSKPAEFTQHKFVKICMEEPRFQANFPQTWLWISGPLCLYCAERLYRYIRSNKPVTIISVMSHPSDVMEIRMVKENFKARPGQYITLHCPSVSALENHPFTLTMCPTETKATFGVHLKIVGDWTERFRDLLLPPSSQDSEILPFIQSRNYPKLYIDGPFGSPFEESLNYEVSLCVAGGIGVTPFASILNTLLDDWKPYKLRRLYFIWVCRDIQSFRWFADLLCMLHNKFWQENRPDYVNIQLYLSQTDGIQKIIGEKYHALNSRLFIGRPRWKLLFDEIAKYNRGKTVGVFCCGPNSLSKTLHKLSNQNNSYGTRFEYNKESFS
# Streptavidin (Streptomyces avidinii), sequence (P22629 whole entry, looked up): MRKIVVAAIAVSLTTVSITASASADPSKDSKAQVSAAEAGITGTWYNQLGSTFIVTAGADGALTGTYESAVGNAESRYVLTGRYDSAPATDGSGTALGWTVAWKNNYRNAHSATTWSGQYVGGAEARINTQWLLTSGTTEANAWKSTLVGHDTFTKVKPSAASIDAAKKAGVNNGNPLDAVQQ
Compound,composite z-score [1],z-score [2],z-score [3],z-score [4],z-score [5],composite z-score [6],composite z-score [7],composite z-score (Torsin-1A (Homo sapiens) [8]),composite z-score (Torsin-1A (Homo sapiens) [9]),composite z-score [10],z-score [11],composite z-score [12],z-score [13],z-score [14],z-score [15],z-score [16],z-score [17],z-score [18],z-score [19],z-score [20]
Cc1cc(C)c(C(O)C2C=CC3C(=O)N(c4ccccc4)C(=O)C3N2Nc2ccc([N+](=O)[O-])cc2)c(C)c1 (stereo not given),0.243,-1.1 (inactive),-2.08 (inactive),-0.0696 (inactive),0.691 (inactive),1.72,0.548,0.567,1.2,0.697,-0.613 (inactive),0.703,6.15 (inactive),1.76 (inactive),0.252 (inactive),1.13 (inactive),-0.62,-0.305 (inactive),-0.661 (inactive),-1.63
C[N+](C)(C)CCCCNC(=O)[C@H]1C[C@H]2C(=O)NCC(=O)N2[C@H]1c1ccc(O)cc1,0.442,0.215 (inactive),-0.895 (inactive),-0.398 (inactive),-0.501 (inactive),0.158,0.106,0.979,0.672,2.14,0.77 (inactive),0.242,0.367 (inactive),0.0681 (inactive),-0.393 (inactive),0.0564 (inactive),-0.0248,-1.51 (inactive),-0.769 (inactive),0.226
C=CCC(OC(C)=O)[C@@H]1[C@@H](N(Cc2cc3ccccc3o2)C(=O)Cc2ccc(OC)cc2)c2cc(OCCCO)ccc2N1C(=O)c1ccc(-c2ccccc2)cc1 (stereo not given in full),0.0628,-0.279 (inactive),-0.866 (inactive),2.47 (inactive),-0.362 (inactive),0.215,0.105,0.176,0.262,0.0275,1.26 (inactive),0.143,2.1 (inactive),0.0881 (inactive),0.821 (inactive),0.432 (inactive),0.78,0.125 (inactive),-0.964 (inactive),1.56
CCCN1C(=O)[C@@]2(Cc3ccccc3)N=C(c3ccc(OCCCO)cc3)O[C@H]2c2ccccc21,0.421,-5.03 (inactive),-0.657 (inactive),1.61 (inactive),-0.979 (inactive),-0.0407,0.215,1.06,0.884,1.72,0.299 (inactive),0.572,32.7 (active),33.7 (active),3.01 (inactive),5.2 (inactive),-0.149,-2.69 (inactive),-0.584 (inactive),-1.79
CC[C@@H]1[C@@H]2C3C(=O)N(CC)C(=O)C3CC(=O)[C@@H]2[C@H](c2ccc(C)cc2)N1S(=O)(=O)c1ccc(C)cc1 (stereo not given in full),0.513,-3.1 (inactive),-1.88 (inactive),-0.424 (inactive),-0.42 (inactive),0.492,-0.0523,-0.087,0.645,1.18,1.29 (inactive),-0.149,1.39 (inactive),0.0985 (inactive),-0.511 (inactive),-1.35 (inactive),1.04,1.04 (inactive),0.451 (inactive),2.06
C=CCC(OC(C)=O)[C@@H]1[C@@H](N(Cc2ccc(-c3ccccc3)cc2)C(=O)Cc2ccc(OC)cc2)c2cc(OCCCO)ccc2N1C(=O)c1ccc(-c2ccccc2)cc1 (stereo not given in full),0.0546,-1.56 (inactive),0.148 (inactive),1.34 (inactive),-0.522 (inactive),-0.0206,-0.0018,0.0765,0.0644,1.16,0.769 (inactive),0.587,1.09 (inactive),0.969 (inactive),0.0304 (inactive),0.406 (inactive),1,0.713 (inactive),0.878 (inactive),2.49
Cc1ccc(S[C@]2(C(=O)NCCN3CCOCC3)CC(=O)N(C3Cc4ccccc4C3)[C@@H]2c2ccc(CO)cc2)cc1,-0.2,-0.73 (inactive),-0.396 (inactive),-0.152 (inactive),1.3 (inactive),-0.994,-0.125,0.0023,0.206,-0.393,0.293 (inactive),0.482,2.1 (inactive),0.0757 (inactive),0.62 (inactive),0.375 (inactive),-0.348,-0.66 (inactive),-1.82 (inactive),-1.58
O=C1c2ccccc2[C@](Cc2ccccc2I)(C(=O)NCC(F)(F)F)[C@H](c2ccc(CO)cc2)N1Cc1ccccc1,-0.134,-0.396 (inactive),0.144 (inactive),0.272 (inactive),2.76 (inactive),1,0.098,-0.661,0.341,0.46,0.131 (inactive),-0.229,2.39 (inactive),0.111 (inactive),0.369 (inactive),0.278 (inactive),-0.261,0.738 (inactive),-0.16 (inactive),1.14
